{"source": "PubChem BioAssay AID489025", "about": "(Southern Research Specialized Biocontainment Screening …, 2010)", "note": "Hit rate of the full screen: of about 2,300 compounds, about 790 (34%) were called active. Some of the results follow. Measured potencies and affinities stand elsewhere. A number with no mark means an inactive call. How the calls were made is not given here.", "data": [{"assay": "THP-1 cell cytotoxicity, dose response, cytotoxicity control for non-replicating M. tuberculosis project (AID 489025)", "details": "THP-1 cell viability; series mostly up to 40 µM; viability: at the top concentration", "units": {"viability": "%"}, "values": [{"smiles": "CCOC(=O)CN1NC2(CCC(C)CC2)NC1=S", "note": "(configuration not stated)", "viability": 86.5}, {"smiles": "CCc1cc(C(c2ccncc2)N2CCN(C)CC2)c(NC(=O)c2ccccc2)s1", "note": "(configuration not stated)", "viability": 106}, {"smiles": "Cc1ccc(C(=O)Oc2cccc(-n3cnnn3)c2)cc1", "viability": 87.2}, {"smiles": "CCc1ccc(NC(=O)C(=O)NNC(=O)c2cccc(OC)c2)cc1", "viability": 77.2}, {"smiles": "COC(=O)COc1ccc(-c2ccc(F)cc2)cc1C=O", "viability": 87.1}, {"smiles": "Cc1ccc(CCC(=O)Nc2ccc([N+](=O)[O-])cc2)o1", "viability": 106}, {"smiles": "COc1ccc(/C=N/NC(=O)C(=O)NCc2cccnc2)cc1OC", "viability": 117}, {"smiles": "Cc1ccc(CCC(=O)Nc2cc(Cl)ccc2Cl)o1", "viability": 95.1}, {"smiles": "O=[N+]([O-])c1ccc(/C=N/NS(=O)(=O)c2ccc(Cl)cc2)o1", "viability": 90}, {"smiles": "Cc1ccc(OCC(=O)N/N=C/c2ccc([N+](=O)[O-])o2)cc1", "viability": 100}, {"smiles": "Cc1ncsc1CCOC(=O)c1ccc([N+](=O)[O-])cc1", "viability": 88.5}, {"smiles": "Oc1ccc(Br)cc1-c1ccn[nH]1", "viability": 94.1}, {"smiles": "CCCCNC(=O)COC(=O)c1cc(F)c(F)cc1Cl", "viability": 125}, {"smiles": "C=Cc1cccc(NC(=O)COc2ccccc2)c1", "viability": 90.2}, {"smiles": "Cc1nn(-c2ccccc2)nc1C(=O)c1c(C)[nH]n(-c2ccccc2)c1=O", "viability": 84.6}, {"smiles": "CCC(C)c1ccc(O)c(/C=N/O)c1", "note": "(configuration not stated)", "viability": 94.4}, {"smiles": "O=[N+]([O-])c1cc2oc3c(c2c(C=NCc2ccccc2)c1O)CCCC3", "viability": 118}, {"smiles": "Nc1ccc(C(=O)N/N=C\\C=C\\c2ccc([N+](=O)[O-])cc2)cc1", "viability": 118}, {"smiles": "O=C(N/N=C/C=C/c1ccco1)c1ccncc1", "viability": 96.7}, {"smiles": "O=C(COC(=O)CCC(=O)c1ccc(F)cc1)Nc1ccc(F)cc1F", "viability": 110}, {"smiles": "COc1cccc(OC(=O)c2cc3ccccc3oc2=O)c1", "viability": 101}, {"smiles": "CCC(=O)N1CCN(c2cc3c(cc2F)c(=O)c(C(=O)O)cn3CC)CC1", "viability": 119}, {"smiles": "CC(C)OC(=O)CCCCCN1C(=O)CSC1=S", "viability": 106}, {"smiles": "O=C(OCC#CCSc1nnc(-c2ccccc2)o1)c1ccco1", "viability": 91.4}, {"smiles": "COC(=O)CCCCCN1C(=O)/C(=C\\c2ccncc2)SC1=S", "viability": 75.8}, {"smiles": "Cc1ccc(C(=O)c2cncc(Br)c2)cc1", "viability": 86.4}, {"smiles": "CCCCN1C(=O)C2(NNc3ccccc3O2)c2ccccc21", "note": "(configuration not stated)", "viability": 77.2}, {"smiles": "COC(=O)COc1ccc2c(=O)c(Oc3ccccc3)c(C)oc2c1", "viability": 113}, {"smiles": "O=C(NCC1CCCCC1)c1ccc([N+](=O)[O-])cc1", "viability": 112}, {"smiles": "O=C(C/C=N\\OCc1ccc([N+](=O)[O-])cc1)Nc1ccc(Br)cc1", "viability": 91.5}, {"smiles": "NC(N)=N/N=C/c1cc([N+](=O)[O-])ccc1O", "viability": 119}, {"smiles": "O=C(NNc1ccc([N+](=O)[O-])cc1)C1CC2CCCC(C1)C2=O", "note": "(configuration not stated)", "viability": 124}, {"smiles": "CCCC(=O)Nc1cccc(-c2nc3ccccc3c(=O)o2)c1", "viability": 110}, {"smiles": "C#CCOc1coc(COC(=O)c2ccccc2)cc1=O", "viability": 93.3}, {"smiles": "CC1C/C(=N/N2C(=O)CSC2=S)CC(C)(C)C1", "note": "(configuration not stated)", "viability": 127}, {"smiles": "CCCCCCC1CC(C)(C(=O)CNc2nncs2)OC1=O", "note": "(configuration not stated)", "viability": 115}, {"smiles": "CC1=NN(C(=O)c2csc(C)c2C)C(O)(C(F)(F)F)C1", "note": "(configuration not stated)", "viability": 90.6}, {"smiles": "Nc1cccn2c(-c3ccc(Cl)cc3)cnc12", "viability": 89.2}, {"smiles": "Cc1ccc(C(=O)Nc2nccs2)cc1", "viability": 78.5}, {"smiles": "CCN1CCN(C(=O)CN(Cc2ccccc2)S(C)(=O)=O)CC1", "viability": 85.7}, {"smiles": "C/C(=N\\NC(=O)c1cc([N+](=O)[O-])cc([N+](=O)[O-])c1)c1ccco1", "viability": 93}, {"smiles": "CC(C)c1ccc(C2=C(O)c3ccccc3C(=O)C2=O)cc1", "viability": 112}, {"smiles": "N#CC1=C(N)Oc2n[nH]c(-c3cccnc3)c2C1c1ccc([N+](=O)[O-])o1", "note": "(configuration not stated)", "viability": 114}, {"smiles": "CCCc1cc(C(=O)Nc2ccccc2SC)no1", "viability": 103}, {"smiles": "CCOC(=O)c1c(C)nc2cc(C)ccn12", "viability": 91.3}, {"smiles": "c1ccc(-c2noc(CC3CCCCC3)n2)nc1", "viability": 112}, {"smiles": "Cc1c(-c2ccc(Br)cc2)nc2ccccn12", "viability": 85.7}, {"smiles": "CCCCCC1CC(CC(=O)NC(=S)Nc2ccc([N+](=O)[O-])cc2)C(=O)O1", "note": "(configuration not stated)", "viability": 104}, {"smiles": "O=C(N/N=C/c1ccc[nH]1)c1ccc(Cl)cc1", "viability": 87.8}, {"smiles": "Cc1ccc(-c2nnc(NC3CCCC3)s2)cc1", "viability": 98.3}, {"smiles": "CCOC(=O)COc1cc(N)c(Cl)cc1Cl", "viability": 103}, {"smiles": "CCCCc1ccc(NS(=O)(=O)c2c(C)n(C)c(=O)n(C)c2=O)cc1", "viability": 81}, {"smiles": "CN1CCN(/N=C/c2ccc(-c3ccc([N+](=O)[O-])cc3Cl)o2)CC1", "viability": 81.4}, {"smiles": "c1ccc(-c2nnc(SCc3cn4ccsc4n3)o2)cc1", "viability": 111}, {"smiles": "COC(=O)[C@@H](NC(=O)c1cc(COc2cncc(Cl)c2)on1)c1ccccc1", "viability": 97.6}, {"smiles": "N#CC(C(=O)NCc1ccco1)c1nc2ccccc2nc1N1CCOCC1", "note": "(configuration not stated)", "viability": 94.4}, {"smiles": "CCOC(=O)C1CCN(c2nc3cc(OC)ccc3cc2C#N)CC1", "viability": 104}, {"smiles": "CCCCCCOc1ccc(C(=O)O)cc1C#N", "viability": 104}, {"smiles": "Cc1ccc(C)c(NC(=O)COC(=O)c2cc3ccccc3oc2=O)c1", "viability": 89.2}, {"smiles": "CC(C)OC(=O)COc1ccc(-c2ccccc2)cc1", "viability": 113}, {"smiles": "CC(NC(=O)COc1ccc(-c2ccccc2)cc1)C1CCCO1", "note": "(configuration not stated)", "viability": 88.7}, {"smiles": "COC(=O)c1ccc(CSc2nnc(-c3ccncc3)o2)o1", "viability": 98.5}, {"smiles": "COCCCn1c(=NC(=O)c2ccccc2)c(C#N)cc2c(=O)n3cccc(C)c3nc21", "viability": 116}, {"smiles": "O=C(COC(=O)c1ccccn1)Nc1cccc(Cl)c1Cl", "viability": 114}, {"smiles": "CN(CCCCOc1ccc(F)cc1)Cc1ccccc1", "viability": 96.6}, {"smiles": "O=C(Nc1ccn(Cc2ccccc2)n1)c1ccc(F)cc1", "viability": 103}, {"smiles": "C=CCN=C1SC(CC)C(=O)N1S(=O)(=O)c1ccc(C)cc1", "note": "(configuration not stated)", "viability": 91.8}, {"smiles": "Cc1ccc(Sc2ccc(/C=C3/C(=O)NN(c4ccccc4)C3=O)o2)cc1", "viability": 73.6}, {"smiles": "Cc1ccc(N=Nc2c(C)[nH]n(C(N)=S)c2=O)cc1C", "viability": 93.5}, {"smiles": "O=[N+]([O-])c1ccccc1C1Nc2cccc3cccc(c23)N1", "viability": 110}, {"smiles": "CCOc1ccc(NCC(=O)c2ccc(C)cc2)cc1", "viability": 85.8}, {"smiles": "Cc1cc(/C=N\\NC(=O)c2cccs2)c(C)n1-c1ccc2ncccc2c1", "viability": 76.3}, {"smiles": "NC(N)=N/N=C/c1cccc([N+](=O)[O-])c1O", "viability": 103}, {"smiles": "Cc1cccc(Cc2cnc(NC(=O)C3=NCCN3)s2)c1", "viability": 86.2}, {"smiles": "COc1cc(/C=C2/C(=O)NN(c3ccc(Cl)cc3)C2=O)ccc1OC(=O)c1ccco1", "viability": 102}, {"smiles": "COC(=O)C1CC(=O)N(c2ccc(OCc3ccccc3Cl)cc2)C1", "note": "(configuration not stated)", "viability": 96.5}, {"smiles": "O=C(CCC1CCCCC1)NCc1ccc(F)cc1", "viability": 119}]}]}
